Compound activity (PubChem)
Most compounds without a hit are left out; they make up all but 2.6% or so of the library.
Cruzain inh noDet = cruzain (T. cruzi) inhibition without detergent; P25779; AID 1476; purified cruzain, Z-FR-AMC fluorescence, no detergent; 2.3% of 200,000 active; Potency, µM, inactives show max response, negative = inhibition, actives largely listed as inhibitors;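 note: plate controls were enzyme without inhibitor for no effect and buffer without enzyme for full effect; nearly all actives have a fitted effect of over 40% in size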
Target sequence (P25779 123-467 limits assumed): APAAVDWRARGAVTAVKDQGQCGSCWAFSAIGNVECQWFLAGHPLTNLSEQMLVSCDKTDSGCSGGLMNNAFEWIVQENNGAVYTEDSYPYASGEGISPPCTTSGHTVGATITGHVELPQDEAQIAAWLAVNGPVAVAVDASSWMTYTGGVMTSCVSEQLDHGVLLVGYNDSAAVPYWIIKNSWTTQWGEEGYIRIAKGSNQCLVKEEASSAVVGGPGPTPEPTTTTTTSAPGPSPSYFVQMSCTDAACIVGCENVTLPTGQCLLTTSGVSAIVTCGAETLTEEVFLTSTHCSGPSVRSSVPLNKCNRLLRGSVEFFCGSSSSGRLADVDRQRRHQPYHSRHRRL
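Purified cruzain at 1.5 nM, pre-incubated 15 min with compound at room temperature in 100 mM sodium acetate pH 5.5, 5 mM DTT, 0.00005% Triton X-100. Reaction started with 2 uM Z-FR-AMC; AMC fluorescence increase over 60 s gives rate.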
Cruzain Triton = blocks cruzain activity in presence of Triton detergent; purified cruzain, Z-FR-AMC fluorescence, 0.01% Triton; 0.43% of 200,000 active; P25779; Potency, µM, inactives show max response, negative = inhibition, hits mostly inhibitors;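 note: plate controls were neutral wells for no effect and buffer without enzyme for full effect; nearly all actives have a fitted effect of over 40% in size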
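Purified cruzain (1.5 nM final) was preincubated with compounds for 15 min at room temperature in 100 mM sodium acetate pH 5.5, 5 mM DTT, 0.01% Triton X-100. Reaction started with 2 uM Z-FR-AMC; AMC fluorescence change over 60 s gave activity.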
An asterisk follows results filed as active. Calls come from the whole dose curve; as a rule, active = well fitted curve in the direction sought with a large enough effect; inconclusive = small, poorly fitted or top-dose-only effect, or another doubt; inactive = no such curve, though single readings can be large; an effect the other way counts as inactive or inconclusive. Potency is the fitted concentration of half-maximal effect.

Results for CC(=O)Oc1cccc(C)c1 ?
Cruzain inh noDet: -1%; Cruzain Triton: 2%

How did Cc1ccc(O)c(C(=O)c2cc(C(=O)NCc3ccccc3)c(=O)n(Cc3ccccc3)c2)c1 do in these assays?
Cruzain inh noDet: inconclusive; Cruzain Triton: -3%

Results for O=C(NCc1ccccc1)C(c1ccc(F)cc1)N(Cc1ccc2c(c1)OCO2)C(=O)Cn1nnc(-c2cccs2)n1 (configuration not stated) ?
Cruzain inh noDet: 13µM*; Cruzain Triton: -2%

What do the screens show for `O=C(N/N=C/C=C/c1ccccc1)c1ccccc1Br`?
Cruzain inh noDet: 0%; Cruzain Triton: -3%

How did C=CCCC(=O)Nc1nc(C)c(-c2csc(Nc3ccccc3OC)n2)s1 do in these assays?
Cruzain inh noDet: inconclusive; Cruzain Triton: -9%

What do the screens show for `O=C(N/N=C/c1ccccc1Cl)c1n[nH]c2c1CCCC2`?
Cruzain inh noDet: 25µM*; Cruzain Triton: 0%

How did O=C(Nc1ncc(Cc2ccccc2Cl)s1)c1ccc([N+](=O)[O-])cc1 do in these assays?
Cruzain inh noDet: inconclusive; Cruzain Triton: -2%

What do the screens show for `O=C(c1ccccc1Br)N(Cc1ccccc1F)C1CCS(=O)(=O)C1` (configuration not stated)?
Cruzain inh noDet: -3%; Cruzain Triton: -3%

What do the screens show for `O=C(Nc1ccc(C(=O)OCc2cc(=O)n3ccsc3n2)cc1)c1cccc(F)c1`?
Cruzain inh noDet: 7%; Cruzain Triton: -1%

Results for CC1CCC(C(=O)NC(C(=O)OCC(=O)c2ccccc2)C(C)C)CC1 (configuration not stated) ?
Cruzain inh noDet: inconclusive; Cruzain Triton: 16µM*

How did O=C(CN1C(=O)COc2ccc(S(=O)(=O)N3CCCC3)cc21)NCCc1ccc(Cl)cc1 do in these assays?
Cruzain inh noDet: 12%; Cruzain Triton: 0%

How did Cn1c(=O)c(-c2cccc(F)c2)nc2cncnc21 do in these assays?
Cruzain inh noDet: -1%; Cruzain Triton: -5%

How did CC(C)n1cc(/C=C2\NC(=O)N(c3cccc(Cl)c3)C2=O)c2ccccc21 do in these assays?
Cruzain inh noDet: 25µM*; Cruzain Triton: -1%

What do the screens show for `COc1ccc(-c2cc3ccccc3oc2=O)cc1NC(=S)NC(=O)c1ccc2c(c1)OCCO2`?
Cruzain inh noDet: 13µM*; Cruzain Triton: -3%

Results for O=C(NCc1ccco1)c1sc2cc(Cl)ccc2c1Cl ?
Cruzain inh noDet: 25µM*; Cruzain Triton: inconclusive

How did COc1cccc(-c2cc(C(=O)Nc3ccc(F)cc3)[nH]n2)c1 do in these assays?
Cruzain inh noDet: inconclusive; Cruzain Triton: -1%

What do the screens show for `CC(C)CCNC(=O)c1cccc(Nc2nc3ccccc3n3nnnc23)c1`?
Cruzain inh noDet: 3%; Cruzain Triton: 3%

Results for CCOc1ccc(NS(=O)(=O)c2ccc(-c3cc(C)no3)s2)cc1 ?
Cruzain inh noDet: -17%; Cruzain Triton: -9%

Results for CCCCOCCCn1c(-c2ccco2)nc2nc3ccccc3nc21 ?
Cruzain inh noDet: inconclusive; Cruzain Triton: 28µM*

How did CCc1nn2c(=O)cc(COc3ccc(/C=C(\C#N)C(=O)Nc4ccc(F)cc4)cc3OC)nc2s1 do in these assays?
Cruzain inh noDet: 5%; Cruzain Triton: -2%

How did C=CCn1c(=NC(=O)c2ccc(S(=O)(=O)N3CCc4ccccc4C3)cc2)sc2cc(S(N)(=O)=O)ccc21 do in these assays?
Cruzain inh noDet: -9%; Cruzain Triton: -4%

What do the screens show for `COc1ccc(-c2noc(Cn3c(=O)c4ccccc4n(CC(=O)Nc4cccc(C(F)(F)F)c4)c3=O)n2)cc1`?
Cruzain inh noDet: 16µM*; Cruzain Triton: -3%

How did COc1cc2c(cc1OC)-c1cc(N3CCCc4ccccc43)nc(=O)n1CC2 do in these assays?
Cruzain inh noDet: 20%; Cruzain Triton: -10%

How did COc1ccccc1NC(=O)CSc1nnc(NC(=O)Nc2ccc(C)cc2)s1 do in these assays?
Cruzain inh noDet: 7%; Cruzain Triton: -1%

How did CCC1Oc2ccc(C)cc2N(CC(=O)NCc2ccc(OC)cc2)C1=O (configuration not stated) do in these assays?
Cruzain inh noDet: -11%; Cruzain Triton: -3%

Results for O=C(Cn1c(=O)nc(-c2ccccc2)c2cc(Cl)ccc21)NCCCc1ccccc1 ?
Cruzain inh noDet: 20%; Cruzain Triton: -7%

What do the screens show for `C/C(=N\Nc1nc(-c2cc(C)ccc2C)cs1)c1cc2ccccc2oc1=O`?
Cruzain inh noDet: 25µM*; Cruzain Triton: inconclusive

What do the screens show for `Cc1ccc(CNC(=O)C2CCCN(S(=O)(=O)c3ccc4c(ccn4C)c3)C2)cc1` (configuration not stated)?
Cruzain inh noDet: inconclusive; Cruzain Triton: -2%

How did COc1ccccc1/C=C/c1nc(C#N)c(N2CCCCC2)o1 do in these assays?
Cruzain inh noDet: -1%; Cruzain Triton: -25%

How did CCCCCCCC1=CC2=C(Cl)C(=O)C(C)(OC(C)=O)C(=O)C2=CN1C (configuration not stated) do in these assays?
Cruzain inh noDet: 3%; Cruzain Triton: 1%

Results for Cc1ccc(C(=O)NCC(=O)OCC(=O)c2cc(C)n(Cc3ccco3)c2C)cc1 ?
Cruzain inh noDet: -1%; Cruzain Triton: -30%

Results for Cc1ccc(C(=O)NCC(=O)OCC(=O)Nc2ccccc2[N+](=O)[O-])cc1 ?
Cruzain inh noDet: 7.9µM*; Cruzain Triton: 11µM*
